# According to PubChem BioAssay AID1619 (SRMLSC, 2009):
# Out of some 220,000 compounds screened, about 830 (0.38%) were called active.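 Rule for the calls: active = compound inhibiting the enzyme by more than half at any dose during confirmatory dose-response retesting; inconclusive = strong single-dose inhibitors picked by rank but not retested; inactive = the rest.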 Not all results are given here. Measured potencies and affinities stand elsewhere.
# Target: Leucine aminopeptidase (Plasmodium falciparum (isolate 3D7)) (UniProt Q8IL11)
# Assay: P. falciparum M17LAP inhibitors, primary screen, biochemical, fluorogenic H-Leu-NHMec substrate, 1536-well (AID 1619);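 note: plate controls were full reaction with DMSO carrier for no effect and no enzyme background for full effect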
# Details: recombinant M17LAP, H-Leu-NHMec fluorogenic kinetic assay; at 30 µM; active compounds read high
# Chain of Leucine aminopeptidase (Plasmodium falciparum (isolate 3D7)) (Q8IL11 whole entry, looked up): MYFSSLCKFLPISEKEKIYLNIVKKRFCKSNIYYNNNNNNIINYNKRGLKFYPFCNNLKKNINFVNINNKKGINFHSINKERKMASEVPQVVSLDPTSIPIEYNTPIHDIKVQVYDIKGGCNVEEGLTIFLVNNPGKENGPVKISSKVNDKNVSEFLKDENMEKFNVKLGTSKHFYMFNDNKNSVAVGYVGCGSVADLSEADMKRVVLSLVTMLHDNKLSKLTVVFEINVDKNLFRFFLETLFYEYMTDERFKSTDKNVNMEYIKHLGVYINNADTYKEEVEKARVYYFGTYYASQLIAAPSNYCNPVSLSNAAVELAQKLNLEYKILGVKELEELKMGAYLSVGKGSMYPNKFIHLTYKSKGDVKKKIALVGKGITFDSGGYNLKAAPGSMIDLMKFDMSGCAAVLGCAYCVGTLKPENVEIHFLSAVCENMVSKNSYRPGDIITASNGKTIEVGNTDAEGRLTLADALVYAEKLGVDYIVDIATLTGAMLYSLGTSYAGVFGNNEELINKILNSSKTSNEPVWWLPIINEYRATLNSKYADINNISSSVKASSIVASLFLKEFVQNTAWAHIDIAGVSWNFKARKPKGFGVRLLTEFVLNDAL
row,SMILES,inhibition
1,Cc1cccc(OCCSc2nncn2C)c1,-2.41% (inactive)
2,O=C1c2ccccc2C(=O)N1CSc1nnc(Nc2ccccc2F)s1,4.65% (inactive)
3,CN(C)c1oc(-c2ccccc2Cl)nc1S(=O)(=O)c1ccccc1,0.69% (inactive)
4,Cc1cccc(C)c1NC(=S)N/N=C/c1ccccc1C(=O)O,7.19% (inactive)
5,COc1cc(/C=C/C(=O)OCC(=O)Nc2ccccc2Cl)cc(OC)c1OC,7.2% (inactive)
6,Cc1ccccc1C(=O)NC(CC(C)C)C(=O)OCC(=O)c1c(N)n(C)c(=O)n(C)c1=O (centres undefined),-1.49% (inactive)
7,CC(C)(C)NC(=O)C(c1ccc(O)cc1)N(C(=O)CCC(=O)Nc1nccs1)c1ccc(F)cc1 (centres undefined),13.2% (inactive)
8,O=C(CCCOc1ccccc1)Nc1ccccc1C(F)(F)F,-17.7% (inactive)
9,O=C1CC(c2ccccc2)=NN1c1nc(-c2ccccc2)cs1,-0.33% (inactive)
10,CC1SCC(=O)N(CC(=O)Nc2ccc3c(c2)OCCO3)C1=O (centres undefined),2.2% (inactive)
11,CC1SC(C)C(=O)N(CC(=O)Nc2ccc3c(c2)OCO3)C1=O (centres undefined),35.2% (inactive)
12,CCOc1ccc(NC(=O)CN2C(=O)C(C)SC(C)C2=O)cc1 (centres undefined),5.98% (inactive)
13,O=C(CN1C(=O)CSCC1=O)NCc1ccc(F)cc1,18.6% (inactive)
14,COc1ccc(NC(=O)CN2C(=O)C(C)SC(C)C2=O)c(OC)c1 (centres undefined),26.5% (inactive)
15,CCOC(=O)c1ccc(NC(=O)CN2C(=O)CSC(C)C2=O)cc1 (centres undefined),37% (inactive)
16,CCOc1ccc(NC(=O)CN2C(=O)CSC2=O)cc1,54.4% (inactive)
17,CCC1SC(CC)C(=O)N(CC(=O)NCc2ccc(F)cc2)C1=O (centres undefined),7.04% (inactive)

row,SMILES,inhibition
1,CCOC(=O)C1(CCSC)NC(c2ccco2)C2C(=O)N(C)C(=O)C21 (centres undefined),-0.76% (inactive)
2,CC(=O)c1sc(N2CCOCC2)nc1-c1ccccc1,9.61% (inactive)
3,OCCC1CN(Cc2nc(-c3ccccc3)cs2)CCN1C1CCCC1 (centres undefined),7.26% (inactive)
4,Cc1c(-c2ccccc2)oc2c(C(=O)OCC(=O)Nc3cccc(F)c3)cccc2c1=O,2.04% (inactive)
5,CCOC(=O)c1ccc(NC(=O)c2cccc(C)c2[N+](=O)[O-])cc1,0.85% (inactive)
6,CCCCN(CC)S(=O)(=O)c1ccc(C(=O)N(CCCN(C)C)c2nc3cc(C)cc(C)c3s2)cc1,-3.97% (inactive)
7,CC(=O)Nc1cccc(C(=O)OCc2ccc([N+](=O)[O-])cc2)c1,1.17% (inactive)
8,Cc1cccc(Nc2nnc(C)c(=O)n2N)c1,8.38% (inactive)
9,O=c1[nH]c2ccc(S(=O)(=O)N3CCN(c4ccccc4)CC3)cc2[nH]c1=O,40.2% (inactive)
10,O=c1[nH]c2ccc(S(=O)(=O)N3CCCCC3)cc2[nH]c1=O,38.3% (inactive)
11,COC(=O)NCc1ccc2c(c1)OCO2,2.83% (inactive)
12,COCC(=O)NCc1ccc2c(c1)OCO2,-6.02% (inactive)
13,COc1ccc(OCCCC(=O)Nc2cccc(SC)c2)cc1,1.34% (inactive)
14,Nc1c(C(=O)C2CC2)sc2nc(-c3ccccc3)cc(C(F)(F)F)c12,-0.94% (inactive)
15,O=c1cc(O)c2sc3nc(-c4ccccc4)cc(C(F)(F)F)c3c2[nH]1,-7% (inactive)
16,Cc1cc(C)cc(N(C(=O)c2sc(C)nc2C)C(C(=O)NC(C)(C)C)c2ccncc2)c1 (centres undefined),0.85% (inactive)
17,FCCCOc1ccc(/C=N/OCc2ccc(Cl)cc2Cl)cc1,11.5% (inactive)
